For twelve compounds, outcome and AC50 results are on record in PubChem BioAssay (EPA / NIEHS).

Inconclusive results are not listed. Activity calls are given as the source filed them. Rule for the calls: active = hit-call score of the fitted dose curve at least 0.9, where 1 is the maximum; inconclusive = response in the unintended direction; inactive = score below 0.9.

Test [1] has as its target rabbit Imidazoline 2 Central (I2C), CKB (gene 100009085) (UniProt P00567). Put plainly: NVS_ENZ_rabI2C: NovaScreen (NVS) Enzymatic Assay for rabbit Imidazoline 2 Central (I2C) (AID 2283228). The method in brief:
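Rabbit brain membranes, cell-free; readout by filter-based scintillation counting 1.5 hours after dosing, loss of signal vs DMSO. Initial duplicate test at 25 uM, then concentration-response with 50 uM top concentration.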

For test [2], the target named is human Vascular Endothelial Growth Factor Receptor 1 (VEGFR1), FLT1 (gene 2321) (UniProt P17948). Put plainly: NVS_ENZ_hVEGFR1: NovaScreen (NVS) Enzymatic Assay for human Vascular Endothelial Growth Factor Receptor 1 (VEGFR1) (AID 2283226). A digest of the protocol: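 Cell-free assay of recombinant human VEGFR1 kinase with substrate, measured 1 h after dosing; fluorescence with electrophoretic mobility-shift separation of substrate and product, referenced to DMSO; primary screen at 25 uM in duplicate, actives then run in concentration series.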

In test [3] the target is human Protein Tyrosine Phosphatase Receptor Type M (PTPRM), PTPRM (gene 5797) (UniProt P28827). The experiment in a line: NVS_ENZ_hPTPRM: NovaScreen (NVS) Enzymatic Assay for human Protein Tyrosine Phosphatase Receptor Type M (PTPRM) (AID 2283215). A digest of the protocol:
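Cell-free recombinant PTPRM with fluorogenic substrate; product separated from substrate by electrophoretic mobility shift and read by fluorescence, 1.33 h after dosing. Primary screen single concentration (25 uM) in duplicate; actives retested in concentration series; loss of signal versus DMSO.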

Test [4] addresses human Tyrosine Protein Kinase Receptor Tie-2 (Tie2), TEK (gene 7010) (UniProt Q02763). Put plainly: NVS_ENZ_hTie2: NovaScreen (NVS) Enzymatic Assay for human Tyrosine Protein Kinase Receptor Tie-2 (Tie2) (AID 2283225). The method in brief: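 Recombinant human Tie2 kinase activity was read cell-free by fluorescence with electrophoretic mobility shift, 1 hour after dosing. The screen used 25 uM in duplicate, then concentration-response up to 50 uM. Signal loss was scored against DMSO.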

Test [5] has as its target human Sirtuin 3 (SIRT3), SIRT3 (gene 23410) (UniProt Q9NTG7). Put plainly: NVS_ENZ_hSIRT3: NovaScreen (NVS) Enzymatic Assay for human Sirtuin 3 (SIRT3) (AID 2283222). The method in brief:
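Cell-free enzyme assay with recombinant protein and fluorescent substrate, product separated by electrophoretic mobility shift; read 1 hour after dosing. Screened in duplicate at 25 uM, then singleton concentration-response up to 50 uM; loss of signal versus DMSO.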

Test [6] deals with human Raf-1 Proto-Oncogene, serine/threonine Kinase (RAF1), RAF1 (gene 5894) (UniProt P04049). The experiment in a line: NVS_ENZ_hRAF1: NovaScreen (NVS) Enzymatic Assay for human Raf-1 Proto-Oncogene, serine/threonine Kinase (RAF1) (AID 2283216). A digest of the protocol: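 Cell-free recombinant kinase with specific fluorescent substrate, product separated by electrophoretic mobility shift; read 1 h after dosing. Primary screen at 25 uM in duplicate; hits then run in concentration-response up to 50 uM, fitted as loss of signal versus DMSO.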

Test [7] deals with human Sirtuin 2 (SIRT2), SIRT2 (gene 22933) (UniProt Q8IXJ6). Put plainly: NVS_ENZ_hSIRT2: NovaScreen (NVS) Enzymatic Assay for human Sirtuin 2 (SIRT2) (AID 2283217). A digest of the protocol: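 Cell-free recombinant human SIRT2, fluorescent substrate with product separated by electrophoretic mobility shift, 1 hr. Screened in duplicate at 25 uM; hits rerun singly in concentration-response up to 50 uM, relative to DMSO.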

Test [8] deals with human Sirtuin 1 (SIRT1), SIRT1 (gene 23411) (UniProt Q96EB6). The experiment in a line: NVS_ENZ_hSIRT1: NovaScreen (NVS) Enzymatic Assay for human Sirtuin 1 (SIRT1) (AID 2283219). The method in brief:
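Cell-free recombinant SIRT1 with a fluorescent substrate; substrate and product separated by electrophoretic mobility shift and read by fluorescence intensity, 1 h after dosing. Primary screen at 25 uM in duplicate; hits re-run in concentration-response up to 50 uM, relative to DMSO.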

The target of test [9] is human SRC Proto-Oncogene, Non-receptor Tyrosine Kinase (SRC), SRC (gene 6714) (UniProt P12931). The experiment in a line: NVS_ENZ_hSRC: NovaScreen (NVS) Enzymatic Assay for human SRC Proto-Oncogene, Non-receptor Tyrosine Kinase (SRC) (AID 2283223). A digest of the protocol: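 Cell-free kinase activity assay with fluorescent substrate, product separated by electrophoretic mobility shift, read 1 h after dosing. Duplicate single point at 25 uM, then concentration-response up to 50 uM; loss of signal versus DMSO.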

human Protein Tyrosine Phosphatase Receptor Type M (PTPRM), PTPRM (gene 5797), sequence (P28827 whole entry, looked up): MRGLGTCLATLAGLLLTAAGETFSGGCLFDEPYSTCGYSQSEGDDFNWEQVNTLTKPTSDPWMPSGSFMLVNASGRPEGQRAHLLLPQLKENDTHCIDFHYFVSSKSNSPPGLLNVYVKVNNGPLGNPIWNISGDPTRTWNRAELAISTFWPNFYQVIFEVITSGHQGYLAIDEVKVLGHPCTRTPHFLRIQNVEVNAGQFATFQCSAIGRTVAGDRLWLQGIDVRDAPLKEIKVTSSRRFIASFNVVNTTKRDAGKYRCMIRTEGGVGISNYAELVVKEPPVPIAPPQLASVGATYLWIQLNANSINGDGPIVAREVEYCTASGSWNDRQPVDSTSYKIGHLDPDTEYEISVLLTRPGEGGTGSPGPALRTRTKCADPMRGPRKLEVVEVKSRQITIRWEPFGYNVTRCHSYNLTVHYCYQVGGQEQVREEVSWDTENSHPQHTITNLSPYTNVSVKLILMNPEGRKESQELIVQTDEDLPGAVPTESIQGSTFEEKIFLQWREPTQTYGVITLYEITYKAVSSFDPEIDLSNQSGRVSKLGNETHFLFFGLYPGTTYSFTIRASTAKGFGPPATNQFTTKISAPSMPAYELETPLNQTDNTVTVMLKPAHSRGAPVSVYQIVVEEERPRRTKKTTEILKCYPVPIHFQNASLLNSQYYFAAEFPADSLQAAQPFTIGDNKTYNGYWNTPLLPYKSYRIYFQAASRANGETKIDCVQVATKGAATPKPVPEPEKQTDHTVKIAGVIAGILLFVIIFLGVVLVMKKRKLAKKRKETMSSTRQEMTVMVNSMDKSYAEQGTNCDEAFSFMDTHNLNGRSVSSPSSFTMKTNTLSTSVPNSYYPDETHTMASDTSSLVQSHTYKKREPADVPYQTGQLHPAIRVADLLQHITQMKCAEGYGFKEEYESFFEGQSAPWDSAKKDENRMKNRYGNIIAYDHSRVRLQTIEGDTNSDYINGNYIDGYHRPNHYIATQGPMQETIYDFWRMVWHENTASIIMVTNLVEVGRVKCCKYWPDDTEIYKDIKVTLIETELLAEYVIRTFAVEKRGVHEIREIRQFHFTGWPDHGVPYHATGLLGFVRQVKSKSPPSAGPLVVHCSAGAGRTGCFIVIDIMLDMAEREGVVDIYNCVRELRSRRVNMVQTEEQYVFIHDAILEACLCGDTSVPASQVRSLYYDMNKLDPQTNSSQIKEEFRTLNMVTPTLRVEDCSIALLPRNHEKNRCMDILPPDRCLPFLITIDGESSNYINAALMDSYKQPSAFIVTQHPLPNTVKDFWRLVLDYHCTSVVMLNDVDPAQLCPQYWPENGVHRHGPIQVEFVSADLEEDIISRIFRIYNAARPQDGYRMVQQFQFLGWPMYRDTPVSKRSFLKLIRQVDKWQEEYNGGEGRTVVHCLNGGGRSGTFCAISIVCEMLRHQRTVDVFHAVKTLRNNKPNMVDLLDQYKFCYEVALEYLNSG
human Sirtuin 3 (SIRT3), SIRT3 (gene 23410), sequence (Q9NTG7 whole entry, looked up): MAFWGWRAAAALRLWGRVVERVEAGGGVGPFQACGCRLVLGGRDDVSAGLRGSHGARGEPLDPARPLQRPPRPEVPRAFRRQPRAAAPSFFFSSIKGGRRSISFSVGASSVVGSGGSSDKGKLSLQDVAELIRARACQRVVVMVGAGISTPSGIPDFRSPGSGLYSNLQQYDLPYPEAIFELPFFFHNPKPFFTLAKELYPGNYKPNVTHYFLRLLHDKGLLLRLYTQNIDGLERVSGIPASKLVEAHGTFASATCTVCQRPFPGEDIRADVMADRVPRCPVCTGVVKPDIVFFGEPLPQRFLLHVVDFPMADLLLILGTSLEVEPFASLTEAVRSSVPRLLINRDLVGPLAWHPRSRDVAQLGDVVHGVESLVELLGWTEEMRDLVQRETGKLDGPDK
human Sirtuin 1 (SIRT1), SIRT1 (gene 23411), sequence (Q96EB6 whole entry, looked up): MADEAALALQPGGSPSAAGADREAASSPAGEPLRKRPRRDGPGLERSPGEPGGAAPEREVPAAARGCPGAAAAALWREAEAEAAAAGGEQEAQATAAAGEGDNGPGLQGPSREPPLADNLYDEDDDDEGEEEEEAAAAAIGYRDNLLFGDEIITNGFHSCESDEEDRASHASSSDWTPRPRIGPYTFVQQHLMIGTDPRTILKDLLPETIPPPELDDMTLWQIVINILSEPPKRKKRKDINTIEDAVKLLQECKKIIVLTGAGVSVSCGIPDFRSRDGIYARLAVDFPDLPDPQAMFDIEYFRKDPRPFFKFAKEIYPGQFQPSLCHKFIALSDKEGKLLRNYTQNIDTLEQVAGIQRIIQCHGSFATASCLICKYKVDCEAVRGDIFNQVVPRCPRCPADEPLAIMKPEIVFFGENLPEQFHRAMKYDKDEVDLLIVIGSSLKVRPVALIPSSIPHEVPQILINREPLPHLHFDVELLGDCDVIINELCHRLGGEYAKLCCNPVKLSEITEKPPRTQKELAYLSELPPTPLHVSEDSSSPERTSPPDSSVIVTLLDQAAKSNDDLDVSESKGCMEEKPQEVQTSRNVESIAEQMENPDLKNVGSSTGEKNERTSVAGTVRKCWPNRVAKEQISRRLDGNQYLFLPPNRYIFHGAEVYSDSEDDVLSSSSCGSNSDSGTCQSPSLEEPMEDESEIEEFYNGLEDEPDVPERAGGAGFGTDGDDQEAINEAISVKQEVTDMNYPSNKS
rabbit Imidazoline 2 Central (I2C), CKB (gene 100009085), sequence (P00567 whole entry, looked up): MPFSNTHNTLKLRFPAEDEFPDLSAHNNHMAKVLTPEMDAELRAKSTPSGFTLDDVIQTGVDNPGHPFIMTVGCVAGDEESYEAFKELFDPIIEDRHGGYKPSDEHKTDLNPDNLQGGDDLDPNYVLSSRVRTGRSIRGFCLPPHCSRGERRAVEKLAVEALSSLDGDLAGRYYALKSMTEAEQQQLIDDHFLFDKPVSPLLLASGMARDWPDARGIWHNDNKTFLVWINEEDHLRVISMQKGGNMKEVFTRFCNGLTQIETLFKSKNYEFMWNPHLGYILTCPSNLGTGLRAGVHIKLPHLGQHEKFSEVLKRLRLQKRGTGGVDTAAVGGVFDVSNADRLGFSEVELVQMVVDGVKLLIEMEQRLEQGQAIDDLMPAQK
human Raf-1 Proto-Oncogene, serine/threonine Kinase (RAF1), RAF1 (gene 5894), sequence (P04049 whole entry, looked up): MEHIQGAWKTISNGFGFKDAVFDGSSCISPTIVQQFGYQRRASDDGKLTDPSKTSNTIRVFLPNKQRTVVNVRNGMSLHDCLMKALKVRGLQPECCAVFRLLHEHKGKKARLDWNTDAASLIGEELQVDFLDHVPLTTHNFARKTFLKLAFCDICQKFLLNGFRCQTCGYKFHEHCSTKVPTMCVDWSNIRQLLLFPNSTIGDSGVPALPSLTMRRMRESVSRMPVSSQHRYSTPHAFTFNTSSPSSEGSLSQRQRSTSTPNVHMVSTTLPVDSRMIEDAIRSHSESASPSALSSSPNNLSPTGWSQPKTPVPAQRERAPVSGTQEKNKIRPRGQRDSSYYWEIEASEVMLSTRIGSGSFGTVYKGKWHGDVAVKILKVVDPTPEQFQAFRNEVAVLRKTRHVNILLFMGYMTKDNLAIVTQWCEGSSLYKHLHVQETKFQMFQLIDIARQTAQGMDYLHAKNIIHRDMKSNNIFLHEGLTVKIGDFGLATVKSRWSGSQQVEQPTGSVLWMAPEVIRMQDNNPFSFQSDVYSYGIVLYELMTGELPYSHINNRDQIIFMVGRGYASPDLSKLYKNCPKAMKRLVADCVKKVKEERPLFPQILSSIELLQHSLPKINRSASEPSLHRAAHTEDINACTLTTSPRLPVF
human Tyrosine Protein Kinase Receptor Tie-2 (Tie2), TEK (gene 7010), sequence (Q02763 whole entry, looked up): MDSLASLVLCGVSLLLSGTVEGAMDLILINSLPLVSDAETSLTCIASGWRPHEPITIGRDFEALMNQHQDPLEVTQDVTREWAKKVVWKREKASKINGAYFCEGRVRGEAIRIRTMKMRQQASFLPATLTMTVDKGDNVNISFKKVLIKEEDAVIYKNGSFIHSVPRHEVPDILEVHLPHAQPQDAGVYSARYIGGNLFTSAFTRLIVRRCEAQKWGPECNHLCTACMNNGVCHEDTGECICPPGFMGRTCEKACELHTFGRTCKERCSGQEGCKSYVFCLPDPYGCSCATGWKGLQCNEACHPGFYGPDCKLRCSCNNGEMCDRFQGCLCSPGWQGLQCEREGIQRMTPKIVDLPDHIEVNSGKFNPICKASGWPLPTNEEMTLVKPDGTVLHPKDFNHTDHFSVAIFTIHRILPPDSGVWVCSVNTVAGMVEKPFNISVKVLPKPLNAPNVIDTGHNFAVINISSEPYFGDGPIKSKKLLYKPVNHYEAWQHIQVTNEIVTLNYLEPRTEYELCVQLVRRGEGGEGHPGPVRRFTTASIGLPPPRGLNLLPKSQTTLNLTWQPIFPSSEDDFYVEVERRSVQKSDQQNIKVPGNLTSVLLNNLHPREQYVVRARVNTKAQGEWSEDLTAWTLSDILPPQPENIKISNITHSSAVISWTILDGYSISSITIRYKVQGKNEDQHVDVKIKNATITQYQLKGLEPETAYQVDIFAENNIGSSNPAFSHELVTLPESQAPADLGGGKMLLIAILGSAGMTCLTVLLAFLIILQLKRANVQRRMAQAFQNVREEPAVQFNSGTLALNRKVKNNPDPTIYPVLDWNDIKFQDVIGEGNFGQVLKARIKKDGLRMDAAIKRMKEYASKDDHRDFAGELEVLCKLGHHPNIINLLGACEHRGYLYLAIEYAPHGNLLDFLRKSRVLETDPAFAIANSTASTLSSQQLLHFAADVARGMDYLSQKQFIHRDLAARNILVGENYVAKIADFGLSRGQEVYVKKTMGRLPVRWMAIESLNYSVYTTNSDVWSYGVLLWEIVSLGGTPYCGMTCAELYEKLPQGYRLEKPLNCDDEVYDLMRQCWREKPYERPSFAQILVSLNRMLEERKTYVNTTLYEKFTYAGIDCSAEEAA

For the compound `C#CC(C)(C)NC(=O)c1cc(Cl)cc(Cl)c1`, the call in test [1] was inactive. Turning to `CCOP(=S)(OCC)SCCSCC`, the call in [2] was inactive. Turning to `O=[N+]([O-])c1cc(C(F)(F)F)c(Cl)c([N+](=O)[O-])c1Nc1ncc(C(F)(F)F)cc1Cl`, the call in [3] and in test [4] was inactive. `CCC(=O)Nc1ccc(Cl)c(Cl)c1`: the half-maximal activity concentration (AC50) (in general, the concentration giving half of the maximal activity seen) in test [1] was 15.7 µM (active).

`CCCCOC(=O)c1ccccc1C(=O)O`: the result in test [4] was inactive. As for `COc1ccc(C(=CC(=O)N2CCOCC2)c2ccc(Cl)cc2)cc1OC`, in test [5], the compound was called inactive. On to `CN(C)C(=O)Nc1cccc(C(F)(F)F)c1`, for which the outcome in [6] was inactive. Regarding `FC(F)C(F)(F)OCC(Cn1cncn1)c1ccc(Cl)cc1Cl` (stereo not drawn), the AC50 in test [7] was 14.6 µM (active); in test [5] it was 25 µM (active). Regarding `N#CSCSC#N`, the result in test [3] and in [5] was inactive. Also, the AC50 in [8] was 11.3 µM (active). Take `CC(C)[C@H](C(=O)O[C@H](C#N)c1cccc(Oc2ccccc2)c1)c1ccc(Cl)cc1`: the compound was classed as inactive in test [5] and in test [9].

With `COP(=O)(OC)OC(Br)C(Cl)(Cl)Br` (stereo not drawn), the call in test [3] was inactive. Further, the AC50 in test [8] was 15.8 µM (active). Consider `CCCOCC(=Nc1ccc(Cl)cc1C(F)(F)F)n1ccnc1`, for which the outcome in test [6] was inactive.
